Test results as given in PubChem BioAssay (NCATS).
Inconclusive results are not listed. A call without a number means that no potency is given here. Active and inactive are the calls of the source. The call rests on the fitted dose curve; in most records, active means well fitted curve in the direction sought with a large enough effect; inconclusive means small, poorly fitted or top-dose-only effect, or another doubt; inactive means no such curve, though single readings can be large; an effect the other way counts as inactive or inconclusive.

Assays:
[1] = biological target: Aldehyde dehydrogenase, mitochondrial (Homo sapiens) (UniProt P05091); assay: qHTS for Inhibitors of the Aldehyde Dehydrogenase Family (ALDH2) Primary screen (AID 2061308); further: nearly all actives have a fitted effect of over 55% in size
[2] = biological target: Retinaldehyde dehydrogenase 3 (Homo sapiens) (UniProt P47895); assay: qHTS for Inhibitors of the Aldehyde Dehydrogenase Family (ALDH1A3) Primary screen (AID 2061315)

For Oc1ccc(-c2ccccc2F)c2cccnc12, the Potency [1] was “inactive” and the Potency [2] was “inactive”.

In the case of CCN(CC)CCCC(C)n1c(-c2ccccc2)nc2c(NC3CCCCC3)nc(C)nc21 (centres undefined), the Potency [1] is reported as “inactive” and the Potency [2] is reported as “inactive”.

With Cc1cc2c(s1)c1cnn(Cc3cccc(Cl)c3F)c(=O)c1n2C the Potency [1] was “inactive” and the Potency [2] was “inactive”.

For Cc1ccc(OCCn2c(CCNC(=O)c3ccc(C)cc3)nc3ccccc32)cc1, the Potency [1] was “inactive” and the Potency [2] was “inactive”.

COc1ccccc1-c1csc2ncnc(Sc3nnnn3C)c12 was tested, and the Potency [1] was “inactive” and the Potency [2] was “inactive”.

For C#CCCC(=O)Nc1sc2c(c1-c1nc3ccccc3s1)CCN(C(C)C)C2, the Potency [1] was “inactive” and the Potency [2] was “inactive”.

With O=C(COc1ccc(F)cc1)NCCc1nc2ccccc2[nH]1 the Potency [1] was “inactive” and the Potency [2] was “inactive”.

In the case of C=C(C(=O)OC)[C@@H]1CC=C2C=CC(=O)[C@H](C)[C@@]2(C)C1, the Potency [1] is reported as “inactive” and the Potency [2] is reported as “inactive”.

CCN(CC)Cc1cccc(/C=C/c2nc3ccc(F)cc3c(=O)n2-c2ccccc2Cl)n1 was tested, and the Potency [1] was “inactive” and the Potency [2] was “inactive”.

With COc1ccc(C(=O)Nc2nc(-c3ccccc3)cs2)c(OC)c1 the Potency [1] was “inactive” and the Potency [2] was “inactive”.

With Cc1noc(C)c1-c1ccc2ncnc(NCc3ccc(C(F)(F)F)cc3)c2c1 the Potency [1] was “inactive” and the Potency [2] was “inactive”.

With O=C(NCCc1nc2ccccc2n1CCOc1ccc(Cl)cc1)C1CCCCC1 the Potency [1] was “inactive” and the Potency [2] was “inactive”.

In the case of O=C1c2ccccc2C(=O)N1c1noc2ccccc12, the Potency [1] is reported as “inactive” and the Potency [2] is reported as “inactive”.

COc1cccc(NS(=O)(=O)c2ccc3c(c2)CCC(=O)N3)c1 was tested, and the Potency [1] was “inactive” and the Potency [2] was “inactive”.

In the case of FC(F)(F)c1cccc(CSc2nc3ncc(Br)cc3[nH]2)c1, the Potency [1] is reported as “inactive” and the Potency [2] is reported as “inactive”.

In the case of Cc1ccc(CNc2ncnc3ccc(-c4ccc5c(c4)OCO5)cc23)o1, the Potency [1] is reported as “inactive” and the Potency [2] is reported as “inactive”.

S=P(c1ccccc1)(c1ccccc1)c1nc(CCCc2ccccc2)n2ccccc12 was tested, and the Potency [1] was “inactive” and the Potency [2] was “inactive”.

For COc1ccc(C2Nc3ccccc3C(=O)N2Cc2ccc(C)o2)cc1COc1c(C)cccc1C (centres undefined), the Potency [1] was “inactive” and the Potency [2] was “inactive”.

Fc1cc(Nc2nc(-c3ccncc3)nc3ccccc23)ccc1-c1cccc(OC(F)F)c1 was tested, and the Potency [1] was “inactive” and the Potency [2] was “inactive”.

With N#Cc1nonc1-c1ccccc1 the Potency [1] was “inactive” and the Potency [2] was “inactive”.

With COc1ccc(C2=Nn3c(nnc3-c3ccccc3OC)SC2)cc1OCC1CC1 the Potency [1] was “inactive” and the Potency [2] was “inactive”.

With CC(Nc1ccc([S+](=O)([O-])Nc2nccs2)cc1)c1ccccc1 (centres undefined) the Potency [1] was “inactive” and the Potency [2] was “inactive”.

With Cc1ccc(NC(=O)CSc2nnc(-c3cccc([S+](=O)([O-])N4CCCC4)c3)n2-c2ccccc2)cc1 the Potency [1] was “inactive” and the Potency [2] was “inactive”.

In the case of O=C(OCC#CCSc1nnc(-c2cccc3ccccc23)o1)c1ccccc1F, the Potency [1] is reported as “inactive” and the Potency [2] is reported as “inactive”.

For COc1cc(-c2ccc3ncnc(NCC4CCCO4)c3c2)cc(OC)c1OC (centres undefined), the Potency [1] was “inactive” and the Potency [2] was “inactive”.

COC(=N)c1nc2ccc3ncnc(Nc4ccc(F)cc4Br)c3c2s1 was tested, and the Potency [1] was “inactive” and the Potency [2] was “inactive”.

With CCN(CC)C(=O)COC(=O)c1ccc(S(C)(=O)=O)c([N+](=O)[O-])c1 the Potency [1] was “inactive” and the Potency [2] was “inactive”.

CCCn1c(-c2ccc(F)cc2)nc2c(NCCN3CCCCC3)nc(C)nc21 was tested, and the Potency [1] was “inactive” and the Potency [2] was “inactive”.

For Cc1cc(C)nc(NC(=S)N2CCN(c3ccc(F)c(F)c3F)CC2)c1, the Potency [1] was “inactive” and the Potency [2] was “inactive”.

Cc1nc(NCCO)c2nc(-c3ccccc3)n(CCN(C)C)c2n1 was tested, and the Potency [1] was “inactive” and the Potency [2] was “inactive”.

In the case of CCOC(=O)C1CCN(C(=O)C(C)(C)NC(=O)Nc2cccc(OC)c2)CC1, the Potency [1] is reported as “inactive” and the Potency [2] is reported as “inactive”.

With Fc1ccc(Nc2nc(-c3ccnc(C(F)(F)F)c3)nc3ccccc23)cc1F the Potency [1] was “inactive” and the Potency [2] was “inactive”.

With N#CN1CCC(NS(=O)(=O)c2ccc(C(F)(F)F)cc2)C1 (centres undefined) the Potency [1] was “inactive” and the Potency [2] was “inactive”.

For CN(C)c1ccc(CNc2nc(-c3ccccc3C(F)(F)F)nc3ccccc23)cc1, the Potency [1] was “inactive” and the Potency [2] was “inactive”.

Cc1ccc(NS(=O)(=O)c2cc3c(cc2F)NC(=O)CC3)cc1C was tested, and the Potency [1] was “inactive” and the Potency [2] was “inactive”.

For c1nc(NCc2ccoc2)c2cc(-c3ccc4c(c3)OCO4)ccc2n1, the Potency [1] was “inactive” and the Potency [2] was “inactive”.

For O=C1Nc2cccc(Cl)c2/C1=C\c1cc(Cl)c(O)c(Cl)c1, the Potency [1] was “inactive” and the Potency [2] was “inactive”.
